Experimental data as given in PubChem BioAssay (NCI).
About 83,000 compounds went through this panel and 20% of them were active in at least one assay; those are over-represented in the sample as a whole.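 Each cell line was grown in a 96-well plate and treated with one concentration of compound for 48 hours. Values below 10 were considered active.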 Activity calls are given as the source filed them.

Experiments:
Assay in all cases: NCI-60 one-dose screen, 48 h (100 = growth as untreated, 0 = no growth, -100 = all killed)
Details in all cases: 10 µM
SK-MEL-2 melanoma = test system: SK-MEL-2 melanoma
EKVX NSCLC = test system: EKVX NSCLC
SN12C renal = test system: SN12C renal
UO-31 renal = test system: UO-31 renal
TK-10 renal = test system: TK-10 renal
ACHN renal = test system: ACHN renal
A498 renal = test system: A498 renal
CCRF-CEM leukemia = test system: CCRF-CEM leukemia
MOLT-4 leukemia = test system: MOLT-4 leukemia
SR leukemia = test system: SR leukemia
RPMI-8226 leukemia = test system: RPMI-8226 leukemia
OVCAR-8 ovarian = test system: OVCAR-8 ovarian
OVCAR-5 ovarian = test system: OVCAR-5 ovarian
OVCAR-4 ovarian = test system: OVCAR-4 ovarian
SK-OV-3 ovarian = test system: SK-OV-3 ovarian
IGROV1 ovarian = test system: IGROV1 ovarian
OVCAR-3 ovarian = test system: OVCAR-3 ovarian
HS 578T breast = test system: HS 578T breast
NCI/ADR-RES ovarian = test system: NCI/ADR-RES ovarian

Measured: growth

CCOC(=O)c1cc(C(=O)c2ccc(OC)c(OC)c2)n2c1ccc1ccc3cccnc3c12
active: A498 renal -5.4% | RPMI-8226 leukemia 5.4%
inactive: SK-MEL-2 melanoma 19% | EKVX NSCLC 78.6% | SN12C renal 62.1% | UO-31 renal 44% | TK-10 renal 70.5% | ACHN renal 47.4% | CCRF-CEM leukemia 19.9% | MOLT-4 leukemia 33.8% | SR leukemia 23.1% | OVCAR-8 ovarian 29% | OVCAR-5 ovarian 79.7% | OVCAR-4 ovarian 59.2% | SK-OV-3 ovarian 17.8% | IGROV1 ovarian 46% | OVCAR-3 ovarian 10.3% | HS 578T breast 25% | NCI/ADR-RES ovarian 21.6%

COc1cc(-c2nn(-c3cccc(NC(=O)CCN4CCN(Cc5ccccc5)CC4)c3)cc2-c2ccncc2)ccc1Cl
active: SK-MEL-2 melanoma -31.2% | A498 renal -8.39% | CCRF-CEM leukemia 4.24% | MOLT-4 leukemia 5.06% | SR leukemia -28.5% | RPMI-8226 leukemia -23.2% | OVCAR-3 ovarian 7.04% | NCI/ADR-RES ovarian -21.4%
inactive: EKVX NSCLC 48.2% | SN12C renal 41.7% | UO-31 renal 15.6% | TK-10 renal 26.1% | ACHN renal 24.1% | OVCAR-8 ovarian 12.7% | OVCAR-5 ovarian 22.9% | OVCAR-4 ovarian 36.2% | SK-OV-3 ovarian 22.3% | IGROV1 ovarian 31.9%

Cc1ccc(NCCN(C)CC(C)O)c2c(=O)c3ccc(Cl)cc3sc12 (stereo unspecified)
inactive: SK-MEL-2 melanoma 66.8% | EKVX NSCLC 78.5% | SN12C renal 49.8% | UO-31 renal 51.5% | TK-10 renal 79.1% | ACHN renal 44.6% | A498 renal 73.8% | CCRF-CEM leukemia 20.4% | MOLT-4 leukemia 16.2% | OVCAR-8 ovarian 58.1% | OVCAR-5 ovarian 77.9% | OVCAR-4 ovarian 67.9% | SK-OV-3 ovarian 91.6% | IGROV1 ovarian 39.8% | OVCAR-3 ovarian 73.3% | HS 578T breast 58.6% | NCI/ADR-RES ovarian 57.8%
active: SR leukemia -28.9% | RPMI-8226 leukemia -8.72%
